Assay results published in PubChem BioAssay AID1671190 (National Center for Advancing Translational Sciences (NCATS), 2021).
Several values for one entry are separate records, joined by “and”; a condition that tells them apart may be missing. Equal entries are not always repeated. The campaign covered roughly 580,000 compounds. About 6,100 (1.1%) were called active. Inconclusive results (about 15%) are left out. Calls follow the shape of the dose curve; as a rule, active = well fitted inhibition curve with a large enough effect; inconclusive = small, poorly fitted or top-dose-only effect, or another doubt; inactive = no such curve, though single readings can be large or run the other way. The list comes from a sample in which actives are over-represented; it also holds similar structures and randomly drawn compounds.

The compounds below were run against Polyunsaturated fatty acid lipoxygenase ALOX12 (Homo sapiens) (UniProt P18054) (assay: Primary qHTS assay for inhibitors of human arachidonate 12S-lipoxygenase (ALOX12): Round 2). Conditions: purified 12hLO, xylenol orange hydroperoxide absorbance; series mostly up to 108 µM.
Polyunsaturated fatty acid lipoxygenase ALOX12 (Homo sapiens), sequence (P18054 whole entry, looked up): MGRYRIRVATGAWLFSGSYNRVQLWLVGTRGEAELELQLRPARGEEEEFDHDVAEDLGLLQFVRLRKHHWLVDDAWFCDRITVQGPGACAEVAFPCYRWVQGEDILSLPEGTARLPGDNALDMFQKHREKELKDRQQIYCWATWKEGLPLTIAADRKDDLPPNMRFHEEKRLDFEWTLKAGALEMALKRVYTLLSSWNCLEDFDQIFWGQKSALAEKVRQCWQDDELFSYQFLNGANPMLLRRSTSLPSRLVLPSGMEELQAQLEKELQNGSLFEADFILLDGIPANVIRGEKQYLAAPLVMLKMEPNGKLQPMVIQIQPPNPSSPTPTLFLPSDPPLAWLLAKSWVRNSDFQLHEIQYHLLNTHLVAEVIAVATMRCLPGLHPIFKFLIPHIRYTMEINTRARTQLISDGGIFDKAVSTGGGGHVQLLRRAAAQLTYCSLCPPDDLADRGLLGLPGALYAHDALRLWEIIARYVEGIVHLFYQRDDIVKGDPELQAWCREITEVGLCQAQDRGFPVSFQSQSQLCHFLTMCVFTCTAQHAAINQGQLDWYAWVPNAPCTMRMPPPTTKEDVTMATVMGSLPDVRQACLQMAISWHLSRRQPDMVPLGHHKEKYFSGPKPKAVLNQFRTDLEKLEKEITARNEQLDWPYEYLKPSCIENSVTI
Method in brief: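 Purified human 12hLO (150 nM final) in 25 mM Hepes, 0.01% Triton X-100, pH 7.0 was preincubated 15 min at room temperature with compound. Then 40 uM arachidonic acid was added, 30 min. Hydroperoxide was read by Fe-XO absorbance ratio 573/405 nm.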
Potency is read from the fitted curve at half-maximal effect.

Potency, active:
Clc1cccc(-n2ncc3c(NCCc4ccccc4)ncnc32)c1 44.7 µM and 8.91 µM
CCc1ccc(-c2cc(C(=O)NCc3ccco3)c3ccccc3n2)s1 17.8 µM and 35.5 µM
CC1CC(=S)Nc2ccccc2N1Cc1ccccc1 (configuration not stated) 44.7 µM
Cc1cccc(NC(=O)c2cccc(C(=O)Nc3cccc(C)c3C)n2)c1C 3.16 µM
Cc1ccc(CNCc2ccc3c(c2)OCO3)c(C)c1 44.7 µM
CC(C)c1ccc(Nc2nnc(SCC(=O)c3nnc(-c4ccccc4)o3)s2)cc1 39.8 µM
Cc1noc(/C=C/c2ccco2)c1S(=O)(=O)N1CCC(C(=O)N2CCc3ccccc32)CC1 14.1 µM
Cc1scc(-c2ccccc2)[n+]1C 17.8 µM
C[N+](C)(C)CC#CCCCC#CC[N+](C)(C)C 11.2 µM
CC(C)c1ccc(C2CC(=O)N3CN(C4CCCCC4)CSC3=C2C#N)cc1 (configuration not stated) 17.8 µM
O=C1c2ccccc2C(=O)N1CCCCCCN1C(=O)c2ccccc2C1=O 35.5 µM
CCc1n[nH]c(=S)n1/N=C/c1c[nH]c2ccc(Br)cc12 15.8 µM
Cc1oc2cc([N+](=O)[O-])c(O)c([N+](=O)[O-])c2c1C(=O)c1ccc(Br)cc1 28.2 µM
CCN1/C(=C\c2ccc3ccccc3[n+]2CC)Sc2cc(C)ccc21 35.5 µM
O=C(Nc1ccc(Cl)cc1)c1csc(C(O)c2cccc(C(F)(F)F)c2)n1 (configuration not stated) 22.4 µM
CCS(=O)(=O)n1nc(-c2ccccc2)nc1SCc1ccccc1 28.2 µM
Cc1ccc(S(=O)(=O)N2CCN(CC(=O)NC(C)c3cccs3)CC2)cc1 (configuration not stated) 0.708 µM
Cc1cccc(N2CCN(c3ccc(C(=O)O)cc3NC(=O)c3ccccc3F)CC2C)c1 (configuration not stated) 50.1 µM
COc1ccc(Br)cc1/C=N/Nc1ccc(S(=O)(=O)Nc2ccccc2C(=O)O)cc1[N+](=O)[O-] 14.1 µM
CCN1CCC(O)(/C=C/c2ccc(C)cc2)C(C(=O)/C=C/c2ccc(C)cc2)C1 (configuration not stated) 50.1 µM
CC(C(=O)NC1CCS(=O)(=O)C1)N1C(=O)/C(=C/c2ccc(Cl)cc2)SC1=S (configuration not stated) 35.5 µM
CCCCNC(=S)N/N=C1\CCCCc2ccccc21 31.6 µM
Cc1ccc(C)c(NC(=S)NNC(=S)Nc2ccc(C(C)C)cc2)c1 35.5 µM

Potency, inactive:
COC(=O)c1ccc(CNC(=O)Cn2cc(C)c(=O)[nH]c2=O)cc1
Clc1ccc(Cn2ncc3c(NCc4cccnc4)ncnc32)cc1
COc1ccc(-c2ccccc2CN)cc1
CCn1cc(C#N)c(=O)n(Cc2noc(-c3ccc(Cl)cc3)n2)c1=O
CN(C)c1ccc(NC(=O)Cn2cnc3c2c(=O)n(C)c(=O)n3C)cc1
Cc1ccc(NS(=O)(=O)c2cccc(C(=O)N(C)C(C)c3nc4ccccc4s3)c2)cc1 (configuration not stated)
CN(C)C[C@@H]1CN(C)C[C@H]1NS(=O)(=O)c1cccc(C(F)(F)F)c1
CCOc1ccccc1NC(=O)N1CCN(Cc2nc(-c3ccc(C(=O)NC)cc3)oc2C)CC1
CN(CC1CCOC1)C(=O)Nc1cc(F)c(F)c(F)c1 (configuration not stated)
Cc1nc(-c2ccccc2Cl)sc1C(=O)NC1C=CS(=O)(=O)C1 (configuration not stated)
Cc1cc(Br)ccc1NC(=O)C1CCCCC1
O=C(NCCCN1CCN(Cc2ccccc2)CC1)c1ccccc1C(F)(F)F
COc1ccc(CC(=O)Nc2ccc(-c3nc4ccccc4s3)c(C)c2)cc1
CCN1CCN(c2cc3nc(C)n(Cc4ccccc4)c(=O)c3cc2NC(=O)c2ccccc2F)CC1
COc1ccc(NC(=O)C(c2ccncc2)n2c(=O)c(-c3cc4ccccc4[nH]3)nc3ccccc32)cc1 (configuration not stated)
CCC(=O)N1c2ccccc2NC2=C(C(=O)CC(C)(C)C2)C1c1cc(OC)ccc1OC (configuration not stated)
CC(C)c1ccc(/C=N/NC(=O)c2cc(C3CC3)nc3ccccc23)cc1
CCN(CC)CCNc1ncnc2c1cnn2-c1cc(Cl)ccc1C
COc1ccc(NC(=O)c2cn(-c3ccccc3)nc2SC)cc1
COCC(=O)N1CCC(c2nc(C3CCOCC3)n[nH]2)CC1
CCCn1c(C)c(C)c(-c2nc3ccccc3[nH]2)c1NC(=O)CC(C)C
COc1ccc(-c2c(C)c3ccc(OCC(=O)OC(C)(C)C)cc3oc2=O)cc1OC
COc1cc(Nc2nc3ccccc3nc2NS(=O)(=O)c2ccc(C)cc2)cc(OC)c1
CCOC(=O)/C=C/c1ccc(C(F)(F)F)cc1S(=O)(=O)NC(C)(C)C
CCOC(=O)Cn1c(=O)n(C2CCCCC2)c2nc(-c3cccc(OC)c3)nc(C(N)=O)c21
CC(Sc1ccccn1)C(=O)Nc1cccc(Cl)c1 (configuration not stated)
Cc1ccc(-c2nnc(SCc3ncc(-c4ccccc4)o3)o2)cc1
N#Cc1cccc(NC(=S)NCCc2ccccc2)c1
CC(C)Oc1ccc(-c2cc(C(=O)NCc3ccncc3)c3ccccc3n2)cc1
COc1cccc(CN2Cc3cc(NC(=O)Cc4cccs4)ccc3OC(C)C2=O)c1OC (configuration not stated)
COc1ccc(CCNc2ncnc3c2nnn3Cc2ccccc2)cc1
CC(C)(C)NC(=O)C(=O)NN=C1CCCCCCC1
S=C(NCc1ccccc1)Nc1ccc(NC(=S)NCc2ccccc2)c(Cl)c1
Cc1cc(C(C)(C)C)ccc1OC(=O)c1ccc(C#N)cc1
COCCN1CCCC(c2[nH]ccc2C(=O)NCCc2c[nH]c3ccccc23)C1 (configuration not stated)
O=C(CN1CCN(Cc2ccc(Cl)cc2)C1=O)NCc1ccc(F)cc1
O=C(CCN1CCN(C/C=C/c2ccccc2)CC1)Nc1cccc(F)c1
CCC(=O)NNC(=S)Nc1ccccc1
CC(=O)c1c(SCC(=O)Nc2ccc(F)cc2)nc(=O)[nH]c1C
CCCCCCN1CCN(C2CN(Cc3cn(Cc4ccc(F)cc4)nn3)S(=O)(=O)C2)CC1 (configuration not stated)
Cc1ccc(C)c(/C=C/c2nc3ccccc3s2)c1
CCOC(=O)COc1ccc2c(=O)c(-c3ccc(OC)c(OC)c3)c(C)oc2c1
CCOC(=O)c1cccc(NC(=O)C2=Cc3ccccc3OC=C2)c1
CCc1ccc(-c2nc(-c3nc(-c4cccs4)cs3)sc2C)cc1
CCn1c(SCC(=O)NC2CC2)nnc1-c1ccncc1
COC(=O)c1ccccc1NS(=O)(=O)c1ccc2c(c1)CCCN2C(C)=O
O=C(Cc1ccc(F)cc1)N1CCC(n2cc(-c3nc(-c4ccccc4)no3)nn2)CC1
FC(F)(F)c1ccc(-n2cn[nH]c2=S)cc1
CCOC(=O)c1c(C)[nH]c(C(=O)OC)c1C
CC(C)C(=O)N1CCN(C(=O)c2cc3ccccc3n2C)CC1
Cc1ccnc(-c2cccc([N+](=O)[O-])c2)[n+]1[O-]
CCOc1cc2[nH]c(=S)n(Cc3ccc(C(=O)N4CCN(C)CC4)cc3)c(=O)c2cc1OCC
COc1ccc(CC(=O)NC(CCSC)c2nc3ccccc3[nH]2)cc1 (configuration not stated)
c1cc(CN2CCc3c(sc4ncnc(N5CCOCC5)c34)C2)ccn1
N#Cc1ccccc1CN1C(=O)S/C(=C/c2cccn2-c2cccc(C(=O)O)c2)C1=O
Cc1cc(C)cc(-n2ccnc2SCC(=O)Nc2nc3ccccc3s2)c1
COc1cc(C(=O)Nc2ccc(C(=O)O)cc2)c2ccccc2n1
Cc1ccc(-c2cc(N3CCCN(C(=O)COc4ccccc4)CC3)n[nH]2)cc1C
CCc1ccc(NC(=O)N2CCCC(Cn3cnc4cccnc43)C2)cc1 (configuration not stated)
O=C(NCc1ccccc1)c1cccc(NC(=O)C2CCCCC2)c1
O=C(NC(c1ccccc1)c1cc2ccccc2o1)C1CCCC1 (configuration not stated)
CCOc1ccc(CNC(=O)c2cc(-c3ccc(Cl)s3)nc3ccccc23)cc1
COCCn1nc2n(c1=O)CCN(S(=O)(=O)c1ccc(Cl)s1)CC2
COc1ccccc1N1CCN(C(=O)C2CCN(S(=O)(=O)c3c(C)noc3/C=C/c3ccc(C)cc3)CC2)CC1
O=C(Nc1ccc(S(=O)(=O)Nc2ncccn2)cc1)C12CC3CC(CC(C3)C1)C2
CC(C)(C)c1ccc(C(=O)NN=C2CCCCC2)cc1
CC1(C2CC2)NC(=O)N(CC(=O)Nc2cccc3cccnc23)C1=O (configuration not stated)
CCC(=O)Oc1ccc2cc(-c3ccccc3)c(=O)oc2c1
CSCC[C@@H](NC(=O)C(c1ccccc1)c1ccccc1)C(=O)O
O=C(NCCc1ccccc1)Oc1ccc(Cl)cc1
CCOC(=O)c1c(NC(=O)C2(C)Cc3ccccc3C(=O)O2)sc2c1CCCC2 (configuration not stated)
CCN(CC)C(=O)C1=C(C)N=C2SC=C(CC(=O)NCc3ccco3)N2C1c1ccccc1F (configuration not stated)
CC(=O)NC(C(=O)NC(C)c1cccc(Cl)c1)C(C)C (configuration not stated)
Cc1ccc(C(=O)c2ccc(N3CCN(C)CC3)c([N+](=O)[O-])c2)cc1
CCc1nc(Nc2ccc3nccnc3c2)c2oc3ccccc3c2n1
COc1ccc(S(=O)(=O)Nc2nc3ccccc3nc2Nc2cccc(C)c2)cc1
NC(=O)[C@@H](Cc1ccccc1)NC(=O)C1=C[C@@H](NS(=O)(=O)c2cccc(C(F)(F)F)c2)[C@@H](O)[C@H](O)C1
CCOC(=O)c1ccc(NC(=O)N2Cc3[nH]cnc3C[C@H]2c2nc(-c3ccc(Cl)cc3)no2)cc1
COc1ccccc1CCNS(=O)(=O)c1ccc(N2C(=O)C(C)(C)CS2(=O)=O)cc1
